# Laboratory results: paper PMC7862700, “An all-to-all approach to the identification of sequence-specific readers for epigenetic DNA modifications on cytosine”
# Legend:
# Assay in all cases: DAPPL (digital affinity profiling via proximity ligation, sequencing); 10 mM Tris-HCl pH 7.5, 50 mM NaCl, 1 mM DTT, 4% glycerol, room temperature, 30 min; GST-TFs on glutathione beads, 16-mer random dsDNA library, 0.1% formaldehyde crosslink after washing; high values mean tight binding
# FLI1 = molecular target: T1, FLI1 (Homo sapiens, UniProt Q01543 1-452); details: protein: recombinant; tags: N-terminal GST; dsDNA, one strand shown
# T1 sequence: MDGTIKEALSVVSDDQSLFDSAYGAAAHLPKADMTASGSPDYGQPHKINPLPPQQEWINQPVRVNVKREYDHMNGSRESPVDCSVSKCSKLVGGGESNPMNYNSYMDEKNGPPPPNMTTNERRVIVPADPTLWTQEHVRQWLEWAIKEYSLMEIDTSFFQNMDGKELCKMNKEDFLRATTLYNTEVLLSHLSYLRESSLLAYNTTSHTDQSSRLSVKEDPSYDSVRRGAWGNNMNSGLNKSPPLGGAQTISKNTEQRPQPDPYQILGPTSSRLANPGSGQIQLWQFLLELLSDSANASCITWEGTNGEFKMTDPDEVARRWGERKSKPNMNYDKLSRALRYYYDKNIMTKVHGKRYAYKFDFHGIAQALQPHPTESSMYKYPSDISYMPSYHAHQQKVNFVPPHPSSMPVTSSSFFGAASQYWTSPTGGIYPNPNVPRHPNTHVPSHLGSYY
# How it was run: (§1)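 Human transcription factors were made in yeast as GST fusions, captured on glutathione beads and barcoded with DNA. With a tag-only sample included, the pool was incubated with 200 nmole of a random double-stranded 16-mer DNA library in Tris/NaCl/DTT/glycerol buffer at room temperature for 30 min, then crosslinked with 0.1% formaldehyde after washing, ligated by proximity, amplified and sequenced. For binding signal, each hexamer's read frequency for a factor is divided by its frequency for the tag-only sample.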
# ELK1 = molecular target: T2, ELK1 (Homo sapiens, UniProt P19419 1-428); details: protein: recombinant; tags: N-terminal GST; dsDNA, one strand shown
# T2 sequence: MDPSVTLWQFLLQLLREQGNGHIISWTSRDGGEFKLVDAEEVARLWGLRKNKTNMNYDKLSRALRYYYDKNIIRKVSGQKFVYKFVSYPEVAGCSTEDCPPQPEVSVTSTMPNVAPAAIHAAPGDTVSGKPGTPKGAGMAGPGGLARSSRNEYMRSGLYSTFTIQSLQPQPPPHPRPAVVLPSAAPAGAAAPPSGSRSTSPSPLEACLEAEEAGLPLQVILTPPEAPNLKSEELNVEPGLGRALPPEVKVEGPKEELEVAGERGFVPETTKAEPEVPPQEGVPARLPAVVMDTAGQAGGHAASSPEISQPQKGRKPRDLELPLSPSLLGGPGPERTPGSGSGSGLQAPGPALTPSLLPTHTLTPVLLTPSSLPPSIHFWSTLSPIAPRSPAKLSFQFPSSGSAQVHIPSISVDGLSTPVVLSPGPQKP
# How it was run: as §1
# GABPA = molecular target: T3, GABPA (Homo sapiens, UniProt Q06546 1-454); details: protein: recombinant; tags: N-terminal GST; dsDNA, one strand shown
# T3 sequence: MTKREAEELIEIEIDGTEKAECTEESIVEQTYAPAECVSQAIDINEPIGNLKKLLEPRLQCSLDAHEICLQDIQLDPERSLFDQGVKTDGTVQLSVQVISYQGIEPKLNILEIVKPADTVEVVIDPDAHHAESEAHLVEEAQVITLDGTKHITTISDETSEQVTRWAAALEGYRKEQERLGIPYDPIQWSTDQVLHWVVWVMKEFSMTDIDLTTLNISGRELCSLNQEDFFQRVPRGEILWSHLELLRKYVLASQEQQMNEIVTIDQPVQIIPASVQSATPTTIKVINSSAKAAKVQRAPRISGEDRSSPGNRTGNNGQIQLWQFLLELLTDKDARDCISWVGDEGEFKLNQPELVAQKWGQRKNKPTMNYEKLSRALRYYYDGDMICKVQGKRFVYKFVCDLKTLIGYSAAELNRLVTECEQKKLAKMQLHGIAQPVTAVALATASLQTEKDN
# How it was run: as §1
# ERG = molecular target: T4, ERG (Homo sapiens, UniProt P11308 1-479); details: protein: recombinant; tags: N-terminal GST; dsDNA, one strand shown
# T4 sequence: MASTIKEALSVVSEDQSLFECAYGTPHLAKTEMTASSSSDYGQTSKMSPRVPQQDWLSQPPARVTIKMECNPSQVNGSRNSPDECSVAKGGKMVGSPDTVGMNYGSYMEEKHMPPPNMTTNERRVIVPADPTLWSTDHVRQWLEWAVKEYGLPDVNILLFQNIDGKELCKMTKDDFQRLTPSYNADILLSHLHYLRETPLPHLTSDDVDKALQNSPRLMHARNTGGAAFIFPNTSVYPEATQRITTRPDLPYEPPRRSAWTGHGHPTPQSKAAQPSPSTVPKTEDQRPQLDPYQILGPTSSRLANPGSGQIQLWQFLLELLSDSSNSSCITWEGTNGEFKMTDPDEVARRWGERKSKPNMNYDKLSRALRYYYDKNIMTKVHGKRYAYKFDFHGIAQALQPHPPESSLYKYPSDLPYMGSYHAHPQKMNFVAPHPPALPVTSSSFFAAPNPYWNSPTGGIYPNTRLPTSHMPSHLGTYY
# How it was run: as §1
# ELF1 = ELF1 (Homo sapiens, UniProt P32519 1-619); details: protein: recombinant; tags: N-terminal GST; dsDNA, one strand shown
# How it was run: as §1
# EHF = molecular target: T5, EHF (Homo sapiens, UniProt Q9NZC4 1-300); details: protein: recombinant; tags: N-terminal GST; dsDNA, one strand shown
# T5 sequence: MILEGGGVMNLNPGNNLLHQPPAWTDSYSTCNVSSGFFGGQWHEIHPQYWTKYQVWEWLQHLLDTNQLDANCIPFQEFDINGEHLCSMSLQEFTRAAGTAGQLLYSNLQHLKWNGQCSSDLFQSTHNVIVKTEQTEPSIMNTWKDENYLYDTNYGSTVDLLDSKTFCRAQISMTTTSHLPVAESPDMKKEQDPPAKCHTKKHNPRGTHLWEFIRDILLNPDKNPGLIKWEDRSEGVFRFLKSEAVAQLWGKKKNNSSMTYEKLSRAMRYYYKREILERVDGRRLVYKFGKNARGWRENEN
# How it was run: as §1
# SPI1 = SPI1 (Homo sapiens, UniProt P17947 1-270); details: protein: recombinant; tags: N-terminal GST; dsDNA, one strand shown
# How it was run: as §1
# SPIB = SPIB (Homo sapiens, UniProt Q01892 1-262); details: protein: recombinant; tags: N-terminal GST; dsDNA, one strand shown
# How it was run: as §1
# ELK3 = molecular target: T6, ELK3 (Homo sapiens, UniProt P41970 1-407); details: protein: recombinant; tags: N-terminal GST; dsDNA, one strand shown
# T6 sequence: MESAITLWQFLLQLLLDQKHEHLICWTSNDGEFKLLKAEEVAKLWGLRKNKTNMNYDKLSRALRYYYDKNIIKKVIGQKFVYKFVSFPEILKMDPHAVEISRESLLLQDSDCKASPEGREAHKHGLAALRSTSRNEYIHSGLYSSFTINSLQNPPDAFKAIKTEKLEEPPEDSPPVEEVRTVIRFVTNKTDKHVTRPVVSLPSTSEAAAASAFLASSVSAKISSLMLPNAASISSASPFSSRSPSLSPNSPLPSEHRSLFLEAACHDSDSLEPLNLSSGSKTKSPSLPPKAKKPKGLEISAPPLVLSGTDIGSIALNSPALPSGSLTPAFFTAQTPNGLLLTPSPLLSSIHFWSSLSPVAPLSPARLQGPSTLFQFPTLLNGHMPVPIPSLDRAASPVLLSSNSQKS
# How it was run: as §1
# FEV = molecular target: T7, FEV (Homo sapiens, UniProt Q99581 1-238); details: protein: recombinant; tags: N-terminal GST; dsDNA, one strand shown
# T7 sequence: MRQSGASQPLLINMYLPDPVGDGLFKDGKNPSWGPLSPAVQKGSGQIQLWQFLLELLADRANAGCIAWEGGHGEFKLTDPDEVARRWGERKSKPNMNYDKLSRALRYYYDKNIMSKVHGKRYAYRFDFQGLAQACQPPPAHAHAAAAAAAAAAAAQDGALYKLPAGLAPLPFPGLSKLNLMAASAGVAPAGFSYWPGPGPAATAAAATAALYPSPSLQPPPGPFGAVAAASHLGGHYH
# How it was run: as §1
# ETV5 = ETV5 (Homo sapiens, UniProt P41161 1-510); details: protein: recombinant; tags: N-terminal GST; dsDNA, one strand shown
# How it was run: as §1
# HSF1 = HSF1 (Homo sapiens, UniProt Q00613 1-529); details: protein: recombinant; tags: N-terminal GST; chain copies: 3; dsDNA, one strand shown
# How it was run: as §1
# SPIC = molecular target: T8, SPIC (Homo sapiens, UniProt Q8N5J4 1-248); details: protein: recombinant; tags: N-terminal GST; dsDNA, one strand shown
# T8 sequence: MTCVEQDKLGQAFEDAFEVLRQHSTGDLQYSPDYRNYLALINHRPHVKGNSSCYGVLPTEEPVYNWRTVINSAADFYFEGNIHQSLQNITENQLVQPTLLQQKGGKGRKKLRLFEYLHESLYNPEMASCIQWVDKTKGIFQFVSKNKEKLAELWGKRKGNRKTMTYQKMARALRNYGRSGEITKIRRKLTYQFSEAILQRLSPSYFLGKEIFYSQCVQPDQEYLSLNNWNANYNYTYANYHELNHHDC
# How it was run: as §1
# ELF4 = ELF4 (Homo sapiens, UniProt Q99607 1-663); details: protein: recombinant; tags: N-terminal GST; dsDNA, one strand shown
# How it was run: as §1
# ELK4 = molecular target: T9, ELK4 (Homo sapiens, UniProt P28324-2 1-405); details: protein: recombinant; tags: N-terminal GST; dsDNA, one strand shown
# T9 sequence: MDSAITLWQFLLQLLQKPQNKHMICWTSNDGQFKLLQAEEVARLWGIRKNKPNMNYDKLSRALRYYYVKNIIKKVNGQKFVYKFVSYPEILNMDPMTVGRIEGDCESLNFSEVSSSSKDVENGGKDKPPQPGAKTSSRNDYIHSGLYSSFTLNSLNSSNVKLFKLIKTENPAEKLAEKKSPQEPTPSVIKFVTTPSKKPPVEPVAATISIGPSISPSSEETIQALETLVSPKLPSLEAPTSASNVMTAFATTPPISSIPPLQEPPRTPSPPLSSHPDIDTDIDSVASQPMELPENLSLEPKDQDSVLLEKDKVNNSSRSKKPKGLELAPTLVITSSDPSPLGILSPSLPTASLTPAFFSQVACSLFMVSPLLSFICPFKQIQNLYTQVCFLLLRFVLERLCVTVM
# How it was run: as §1
# ETV2 = molecular target: T10, ETV2 (Homo sapiens, UniProt O00321 1-342); details: protein: recombinant; tags: N-terminal GST; dsDNA, one strand shown
# T10 sequence: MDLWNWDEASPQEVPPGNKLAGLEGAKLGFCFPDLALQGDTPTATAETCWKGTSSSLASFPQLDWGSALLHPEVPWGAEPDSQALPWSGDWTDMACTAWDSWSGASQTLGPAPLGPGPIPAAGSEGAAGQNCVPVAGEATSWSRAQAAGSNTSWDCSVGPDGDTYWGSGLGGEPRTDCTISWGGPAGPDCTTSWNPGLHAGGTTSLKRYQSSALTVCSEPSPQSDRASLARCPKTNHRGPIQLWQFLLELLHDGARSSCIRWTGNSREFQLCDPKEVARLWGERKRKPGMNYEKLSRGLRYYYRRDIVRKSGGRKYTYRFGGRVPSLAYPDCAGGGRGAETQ
# How it was run: as §1
# ELF3 = molecular target: T11, ELF3 (Homo sapiens, UniProt P78545 1-371); details: protein: recombinant; tags: N-terminal GST; dsDNA, one strand shown
# T11 sequence: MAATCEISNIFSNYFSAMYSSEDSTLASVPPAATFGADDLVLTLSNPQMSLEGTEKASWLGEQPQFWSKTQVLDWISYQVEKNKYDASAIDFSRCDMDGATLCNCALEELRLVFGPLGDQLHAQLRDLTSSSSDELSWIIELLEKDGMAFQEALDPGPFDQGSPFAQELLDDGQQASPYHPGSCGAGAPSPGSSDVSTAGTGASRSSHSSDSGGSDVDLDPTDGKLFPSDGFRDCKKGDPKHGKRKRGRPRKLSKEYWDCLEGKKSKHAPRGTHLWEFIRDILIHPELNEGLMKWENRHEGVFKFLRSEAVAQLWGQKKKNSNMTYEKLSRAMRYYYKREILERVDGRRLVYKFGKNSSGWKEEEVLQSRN
# How it was run: as §1
# CRX = CRX (Homo sapiens, UniProt O43186 1-299); details: protein: recombinant; tags: N-terminal GST; dsDNA, one strand shown
# How it was run: as §1
# ETV1 = ETV1 (Homo sapiens, UniProt P50549 1-477); details: protein: recombinant; tags: N-terminal GST; dsDNA, one strand shown
# How it was run: as §1
# ELF4, sequence (Q99607 whole entry): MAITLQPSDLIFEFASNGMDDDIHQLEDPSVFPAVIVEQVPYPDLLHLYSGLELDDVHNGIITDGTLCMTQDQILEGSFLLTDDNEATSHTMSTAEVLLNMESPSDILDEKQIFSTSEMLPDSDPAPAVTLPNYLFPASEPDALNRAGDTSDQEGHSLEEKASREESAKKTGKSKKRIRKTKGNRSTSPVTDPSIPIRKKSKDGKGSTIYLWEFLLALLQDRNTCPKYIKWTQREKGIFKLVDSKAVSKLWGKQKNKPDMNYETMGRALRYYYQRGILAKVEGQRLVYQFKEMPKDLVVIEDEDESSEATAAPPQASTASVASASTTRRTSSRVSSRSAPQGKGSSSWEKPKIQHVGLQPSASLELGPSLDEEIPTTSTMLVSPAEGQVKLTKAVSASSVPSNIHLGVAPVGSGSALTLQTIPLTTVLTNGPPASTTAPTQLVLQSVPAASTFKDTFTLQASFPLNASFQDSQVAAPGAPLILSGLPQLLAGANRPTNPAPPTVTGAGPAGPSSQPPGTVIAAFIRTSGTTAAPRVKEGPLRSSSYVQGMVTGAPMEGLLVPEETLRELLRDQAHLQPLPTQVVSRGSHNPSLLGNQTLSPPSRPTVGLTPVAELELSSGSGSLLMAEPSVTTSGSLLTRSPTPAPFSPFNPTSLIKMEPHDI
# SPIB, sequence (Q01892 whole entry): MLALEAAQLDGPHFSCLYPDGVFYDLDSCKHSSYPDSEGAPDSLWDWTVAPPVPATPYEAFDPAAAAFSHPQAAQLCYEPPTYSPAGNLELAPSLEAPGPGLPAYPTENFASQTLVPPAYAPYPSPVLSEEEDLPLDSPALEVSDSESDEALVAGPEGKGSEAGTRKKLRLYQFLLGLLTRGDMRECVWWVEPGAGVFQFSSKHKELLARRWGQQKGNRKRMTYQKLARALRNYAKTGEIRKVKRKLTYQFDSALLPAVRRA
# ETV5, sequence (P41161 whole entry): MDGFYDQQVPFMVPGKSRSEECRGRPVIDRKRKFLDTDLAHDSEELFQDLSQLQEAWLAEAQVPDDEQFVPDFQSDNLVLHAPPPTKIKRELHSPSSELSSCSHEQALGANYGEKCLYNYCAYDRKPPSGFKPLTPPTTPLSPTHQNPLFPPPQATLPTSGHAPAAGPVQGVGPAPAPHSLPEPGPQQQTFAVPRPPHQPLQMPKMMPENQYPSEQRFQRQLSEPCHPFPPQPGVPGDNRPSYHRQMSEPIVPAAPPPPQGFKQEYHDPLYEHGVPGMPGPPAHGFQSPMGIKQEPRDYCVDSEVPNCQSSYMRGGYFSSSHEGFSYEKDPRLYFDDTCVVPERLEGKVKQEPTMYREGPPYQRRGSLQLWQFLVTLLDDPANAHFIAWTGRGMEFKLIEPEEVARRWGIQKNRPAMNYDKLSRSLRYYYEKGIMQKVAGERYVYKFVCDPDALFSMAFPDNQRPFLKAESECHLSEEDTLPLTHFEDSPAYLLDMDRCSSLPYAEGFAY
# ELF1, sequence (P32519 whole entry): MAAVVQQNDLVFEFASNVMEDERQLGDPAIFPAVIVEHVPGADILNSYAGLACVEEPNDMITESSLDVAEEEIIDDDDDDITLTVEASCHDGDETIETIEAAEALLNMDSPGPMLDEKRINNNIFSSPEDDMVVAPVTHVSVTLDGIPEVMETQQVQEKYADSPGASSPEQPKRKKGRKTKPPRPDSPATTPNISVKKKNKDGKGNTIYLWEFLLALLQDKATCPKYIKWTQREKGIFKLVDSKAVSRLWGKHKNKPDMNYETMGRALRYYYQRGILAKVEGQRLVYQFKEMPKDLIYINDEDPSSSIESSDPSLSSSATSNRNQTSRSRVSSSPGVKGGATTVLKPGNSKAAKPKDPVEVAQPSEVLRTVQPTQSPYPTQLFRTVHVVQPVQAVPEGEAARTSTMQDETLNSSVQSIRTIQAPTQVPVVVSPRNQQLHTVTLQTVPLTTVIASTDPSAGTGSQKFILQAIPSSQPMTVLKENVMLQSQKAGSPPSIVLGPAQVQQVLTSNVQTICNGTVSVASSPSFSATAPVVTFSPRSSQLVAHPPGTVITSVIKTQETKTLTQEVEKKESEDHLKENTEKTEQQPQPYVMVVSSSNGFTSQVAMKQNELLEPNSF
# HSF1, sequence (Q00613 whole entry): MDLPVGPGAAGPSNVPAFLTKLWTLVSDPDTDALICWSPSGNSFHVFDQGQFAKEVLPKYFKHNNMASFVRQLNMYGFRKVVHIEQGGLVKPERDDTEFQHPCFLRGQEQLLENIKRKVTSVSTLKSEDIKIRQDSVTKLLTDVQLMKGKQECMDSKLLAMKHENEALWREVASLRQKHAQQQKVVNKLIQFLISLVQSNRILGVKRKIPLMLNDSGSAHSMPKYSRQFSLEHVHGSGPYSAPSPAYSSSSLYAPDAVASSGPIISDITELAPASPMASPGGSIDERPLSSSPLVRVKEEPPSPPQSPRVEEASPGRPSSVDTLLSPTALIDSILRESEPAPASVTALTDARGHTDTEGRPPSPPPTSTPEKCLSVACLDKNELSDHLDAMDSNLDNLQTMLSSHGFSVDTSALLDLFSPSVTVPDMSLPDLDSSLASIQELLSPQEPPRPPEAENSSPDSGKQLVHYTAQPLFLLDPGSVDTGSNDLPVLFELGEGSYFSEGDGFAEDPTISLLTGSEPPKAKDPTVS
# ETV1, sequence (P50549 whole entry): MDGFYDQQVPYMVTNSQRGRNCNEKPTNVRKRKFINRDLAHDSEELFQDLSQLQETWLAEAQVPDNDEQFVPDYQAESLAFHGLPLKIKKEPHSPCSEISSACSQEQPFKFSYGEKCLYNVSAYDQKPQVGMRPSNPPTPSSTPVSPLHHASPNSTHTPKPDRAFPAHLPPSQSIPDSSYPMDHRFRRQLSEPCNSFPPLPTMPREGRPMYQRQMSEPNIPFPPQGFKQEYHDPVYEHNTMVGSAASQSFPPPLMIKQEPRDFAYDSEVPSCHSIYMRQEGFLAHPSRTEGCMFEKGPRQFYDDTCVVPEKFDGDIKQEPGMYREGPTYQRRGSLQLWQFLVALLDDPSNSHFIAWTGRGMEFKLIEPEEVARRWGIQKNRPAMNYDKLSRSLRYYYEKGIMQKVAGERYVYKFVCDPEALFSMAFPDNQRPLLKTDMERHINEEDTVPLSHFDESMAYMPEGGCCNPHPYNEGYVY
# CRX, sequence (O43186 whole entry): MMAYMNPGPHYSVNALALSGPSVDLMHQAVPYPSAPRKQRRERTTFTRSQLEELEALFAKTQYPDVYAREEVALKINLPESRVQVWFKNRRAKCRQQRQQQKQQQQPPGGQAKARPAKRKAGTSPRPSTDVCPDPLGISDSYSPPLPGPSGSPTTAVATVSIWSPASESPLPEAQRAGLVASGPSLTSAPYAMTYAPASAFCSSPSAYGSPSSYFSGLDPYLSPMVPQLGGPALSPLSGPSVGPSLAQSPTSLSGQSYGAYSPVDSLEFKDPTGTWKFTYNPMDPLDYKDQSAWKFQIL
sequence,measurement,setting,value
TCATCC,binding signal,FLI1,"1.4 fold enrichment (6-mer frequency, TF over GST control)"
same,binding signal,ELK1,"1.38 fold enrichment (6-mer frequency, TF over GST control)"
same,binding signal,GABPA,"1.39 fold enrichment (6-mer frequency, TF over GST control)"
same,binding signal,ERG,"1.36 fold enrichment (6-mer frequency, TF over GST control)"
same,binding signal,ELF1,"1.41 fold enrichment (6-mer frequency, TF over GST control)"
same,binding signal,EHF,"1.38 fold enrichment (6-mer frequency, TF over GST control)"
same,binding signal,SPI1,"1.34 fold enrichment (6-mer frequency, TF over GST control)"
same,binding signal,SPIB,"1.34 fold enrichment (6-mer frequency, TF over GST control)"
same,binding signal,ELK3,"1.43 fold enrichment (6-mer frequency, TF over GST control)"
same,binding signal,FEV,"1.4 fold enrichment (6-mer frequency, TF over GST control)"
same,binding signal,ETV5,"1.35 fold enrichment (6-mer frequency, TF over GST control)"
same,binding signal,HSF1,"1.38 fold enrichment (6-mer frequency, TF over GST control)"
same,binding signal,SPIC,"1.39 fold enrichment (6-mer frequency, TF over GST control)"
same,binding signal,ELF4,"1.36 fold enrichment (6-mer frequency, TF over GST control)"
same,binding signal,ELK4,"1.24 fold enrichment (6-mer frequency, TF over GST control)"
same,binding signal,ETV2,"1.44 fold enrichment (6-mer frequency, TF over GST control)"
same,binding signal,ELF3,"1.49 fold enrichment (6-mer frequency, TF over GST control)"
same,binding signal,CRX,"1.65 fold enrichment (6-mer frequency, TF over GST control)"
same,binding signal,ETV1,"1.35 fold enrichment (6-mer frequency, TF over GST control)"
